Bioassay records: PubChem, The Scripps Research Institute Molecular Screening Center
Rows were chosen to be rich in hits. Some 1.3% of all compounds tested hit in one or more screens of this group.
LYPLA2 inh – LYPLA2 (human) inhibition in PME1 counter-screen; recombinant LYPLA2, FP-Rh probe fluorescence polarization; inhibition, % at 5.9 µM; O95372; actives 0.38% (n = 320,000);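 active = inhibition above the screen-wide mean plus 3 SD, limit set per campaign, cut at about 26% in these data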;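 note: 0% = LYPLA2 with DMSO and 100% = wells lacking LYPLA2 enzyme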
Target sequence (O95372 whole entry, looked up): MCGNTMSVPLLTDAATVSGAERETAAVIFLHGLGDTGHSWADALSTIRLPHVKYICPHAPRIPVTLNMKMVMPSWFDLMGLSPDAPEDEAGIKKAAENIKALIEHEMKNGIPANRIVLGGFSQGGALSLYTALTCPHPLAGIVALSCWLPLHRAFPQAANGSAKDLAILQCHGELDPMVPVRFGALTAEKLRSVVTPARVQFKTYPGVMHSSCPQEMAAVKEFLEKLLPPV
Fam108B inh – counter-screen for RBBP9 inhibitors: inhibitors of mouse Fam108B | recombinant Fam108B, FP-Rh probe fluorescence polarization | inhibition, % at 9.51 µM | actives 0.33% (n = 300,000) | AID 1947;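 active = inhibition above the screen mean inhibition plus 3 SD, computed separately per campaign, cut at about 18% in these data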;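 note: inhibitors lower polarization as less probe binds the enzyme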
PME-1 primary – blocks human protein phosphatase methylesterase 1. recombinant PME-1, FP-Rh probe fluorescence polarization. inhibition, % at 5.9 µM. actives 0.53% (n = 320,000). AID 2130;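 active = inhibition above the campaign mean of all compounds plus 3 SD, cut at about 26% in these data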;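 note: competitive labeling of PME-1 active site by serine hydrolase directed probe; 0% = PME-1 with DMSO and 100% = wells lacking PME-1 enzyme; inhibitors block probe labeling so polarization falls and inhibition rises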
PREPL inhibitor – inhibitors of human prolyl oligopeptidase-like enzyme PREPL; recombinant PREPL, fluorescence polarization activity-based probe; inhibition, % at 5.96 µM; actives 0.68% (n = 320,000); in the data active = inhibition above about 43%;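 note: 0% = enzyme with DMSO and 100% = wells lacking enzyme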
LYPLA1 inh – blocks human lysophospholipase 1, a PME1 counter-screen. AID 2174. actives 0.16% (n = 320,000). inhibition, % at 5.9 µM. recombinant LYPLA1, FP-Rh probe fluorescence polarization. O75608;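 active = inhibition above the mean of all tested compounds plus 3 SD, set per campaign, cut at about 14% in these data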;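 note: inhibitors block serine hydrolase probe labeling of LYPLA1 so polarization falls; 0% = enzyme with DMSO and 100% = wells lacking LYPLA1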
Target sequence (O75608 whole entry, looked up): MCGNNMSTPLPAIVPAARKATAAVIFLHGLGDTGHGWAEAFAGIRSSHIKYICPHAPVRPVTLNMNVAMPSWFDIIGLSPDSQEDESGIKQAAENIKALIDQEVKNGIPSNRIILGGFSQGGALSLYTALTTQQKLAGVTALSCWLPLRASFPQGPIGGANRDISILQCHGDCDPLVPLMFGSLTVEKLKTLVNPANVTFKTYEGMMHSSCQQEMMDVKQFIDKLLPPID
LYPLA2 conf – LYPLA2 (human) inhibition, confirmation counter-screen; shares compounds with LYPLA2 inh; recombinant LYPLA2, FP-Rh probe fluorescence polarization; inhibition, % at 5.9 µM; actives 72% (n = 1,100); AID 2232;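 active = mean inhibition across replicates above the hit cutoff set in the primary screen, cut at about 26% in these data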;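 note: blocked labeling of the enzyme by serine hydrolase FP-Rh probe lowers polarization; 0% = enzyme with DMSO and 100% = wells lacking LYPLA2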
LYPLA2 gel ABPP – blocks human acyl-protein thioesterase 2 in gel ABPP | actives 30% (n = 150) | rhLYPLA2 in mouse brain proteome, gel ABPP FP-Rh | AID 652029 | shares compounds with LYPLA2 inh | inhibition, % at 20 µM;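 active = inhibition of LYPLA2 enzyme probe labeling above about 50%, limit read from the data; inactive = inhibition below that limit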;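 note: loss of FP-Rh probe labeling of the LYPLA2 gel band measured as band density; 0% = DMSO only control band and 100% = blank gel background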
The depositor's hits bear a star; . = no result shown.

SMILES	LYPLA2 inh	Fam108B inh	PME-1 primary	PREPL inhibitor	LYPLA1 inh	LYPLA2 conf	others
Cc1cc(C)nc(N/N=C/c2cccc(Cl)c2)n1	-2.9	-2.0	3.2	-5.2	1.3	.
CN(C(=O)N1CCN(S(=O)(=O)c2ccccc2)CC1)c1ccccc1	-4.5	-7.3	-0.7	8.2	2.2	.
COc1cc(C(=O)NCc2nnc(SCC(=O)Nc3cccc(C(F)(F)F)c3)o2)cc(OC)c1OC	1.6	4.4	0.4	0.8	-2.8	.
Cc1ccccc1NS(=O)(=O)c1ccc(C(=O)NCCCN2CCCC2=O)cc1	-4.9	-1.4	4.7	-0.3	-1.2	.
COc1ccc(N2CCN(CC(=O)c3ccccc3)CC2)cc1	0.9	1.7	4.7	14.5	1.6	.
CCCN(CC(=O)Nc1ccccc1OC)C(=O)CSC(=S)N1CCCC1	4.1	.	-3.5	-1.8	0.3	.
CCN=C1SC(C(=O)Nc2cccc(Br)c2)CC(=O)N1CC (centres undefined)	26.4*	3.1	-2.4	5.0	-0.4	25.9*
CCc1ccc(OCC(O)CN2CCC(CN3C(=O)c4cccc5cccc(c45)C3=O)CC2)cc1 (centres undefined)	29.2*	-0.6	5.1	-19.7	-2.9	29.2*
COc1cccc(NC(=O)CN2C(=O)COc3ccc(C)cc32)c1	31.4*	-1.2	-0.5	-9.5	3.4	28.5*
COc1ccc(N2CCN(C(=O)c3ccc(NS(=O)(=O)c4ccccc4)cc3)CC2)cc1	37.4*	0.6	2.0	5.3	1.8	33.7*
CCN1C(=O)CC(C(=O)Nc2ccc(F)cc2)SC1=Nc1ccc2c(c1)OCO2 (centres undefined)	35.5*	3.6	4.0	14.0	2.1	3.3
CC(CCc1ccccc1)NC(=O)C(Cc1ccccc1)NC(N)=O (centres undefined)	3.2	0.2	-4.9	3.8	2.1	.
CO/N=C/c1ccc(N2CCN(C(=O)c3ccc(F)cc3)CC2)c([N+](=O)[O-])c1	48.0*	-1.8	1.3	-0.1	1.3	49.9*
COc1ccc(N2CCN(CCC(=O)c3ccc4ccccc4c3)CC2)cc1	28.6*	0.8	-2.9	23.2	8.0	26.5*
COc1ccc(N2CCN(C(=O)c3ccc(S(=O)(=O)NCc4ccco4)cc3)CC2)cc1	31.9*	.	-0.2	13.9	-4.0	38.3*
COc1cc(NC(=O)CN2C(=O)CSc3ccc(S(=O)(=O)N4CCCC4)cc32)cc(OC)c1	28.0*	2.4	9.2	-0.2	4.6	24.6
COc1cccc(OCC(O)CN2CCC(CN3C(=O)c4cccc5cccc(c45)C3=O)CC2)c1 (centres undefined)	38.8*	-0.5	-2.5	6.1	9.3	50.9*	LYPLA2 gel ABPP=12.0
CC1=NN(c2ccccc2)C(=O)C1N=Nc1ccccc1 (centres undefined)	-1.7	-2.0	0.3	16.0	-1.1	.
O=C(CN1C(=O)COc2ccc(S(=O)(=O)N3CCCC3)cc21)Nc1cccc(F)c1	41.1*	3.0	4.7	-1.7	-2.2	46.7*
C#CCOCCOCCOCCNc1nc(N2CCOCC2)nc(N2CCN(C(=O)CCCCCCCCCCNC(=O)[C@H](CO)n3cc(CCCCCN)nn3)CC2)n1	-1.1	1.6	1.2	21.5	0.5	.
COC(=O)CSc1nccc(C)n1	43.7*	0.2	2.4	-0.6	3.6	0.6
CCOC(=O)N1CCN(C(=O)CSC2=NS(=O)(=O)c3cc(F)ccc3N2)CC1	-4.6	-1.0	1.1	-7.3	-2.4	.
Cc1noc(C)c1S(=O)(=O)Nc1ccc(C(=O)N2CCN(c3cccc(Cl)c3)CC2)cc1	30.3*	6.4	1.3	19.7	5.3	24.6
CCCCC(CCC(=O)O)(C(=O)OCC)c1csc(Nc2ccccc2)n1 (centres undefined)	-9.4	-2.2	-2.3	0.1	-1.1	.
Cc1ccnc(NS(=O)(=O)c2ccc(NC(=O)c3cc(=O)c4ccccc4o3)cc2)n1	-4.3	-1.1	-8.3	5.8	-7.3	.
SMILES	LYPLA2 inh	Fam108B inh	PME-1 primary	PREPL inhibitor	LYPLA1 inh	LYPLA2 conf	others
Cc1cc(C)cc(OCC(O)CN2CCC(CN3C(=O)c4cccc5cccc(c45)C3=O)CC2)c1 (centres undefined)	46.0*	-1.6	-0.7	17.1	8.6	48.8*
O=C(CN1C(=O)CSc2ncccc21)Nc1cccc(Cl)c1	61.9*	-4.6	-4.1	-8.0	-3.1	67.0*	LYPLA2 gel ABPP=46.0
COc1ccc(N2CCN(C(=O)c3ccc4c(c3)CCN4S(=O)(=O)c3ccccc3)CC2)cc1	34.6*	-0.1	2.7	10.6	-1.2	41.5*
O=C(CN1C(=O)CSc2ccc(C(F)(F)F)cc21)Nc1ccccc1	37.1*	-0.4	4.5	-0.9	0.9	36.8*
O=C1c2cccc3cccc(c23)C(=O)N1CC1CCN(CC(O)COc2ccc3ccccc3c2)CC1 (centres undefined)	47.3*	-6.7	-4.8	-22.0	2.5	38.2*
O=C(CCC(=O)c1ccc(Cl)cc1)OCc1nc2ccsc2c(=O)[nH]1	6.4	2.0	1.8	1.6	4.5	.
COc1cccc(N2CCN(C(=O)c3ccc(CSc4nc5ccncc5[nH]4)cc3)CC2)c1	31.1*	-1.3	2.6	10.2	3.1	22.4
CN(C1CCCCC1)S(=O)(=O)c1ccc(S(=O)(=O)N(CC(=O)Nc2ccccc2)C2CC2)cc1	-29.3	-1.1	-25.2	-8.0	-17.9	.
Clc1ccc2c(N/N=C/c3ccccc3Br)ccnc2c1	-0.5	-20.6	-0.5	4.5	-3.2	.
CCC1(CC)NC(=O)N(CC(=O)Nc2cccc3ccccc23)C1=O	.	.	.	5.8	.	.
COc1ccccc1NC(=O)CSc1nc2nccnc2c(=O)n1Cc1cccs1	26.9*	3.5	10.9	-1.1	-2.8	-3.7
CO/N=C/c1ccc(N2CCN(C(=O)c3cccc(C(F)(F)F)c3)CC2)c([N+](=O)[O-])c1	87.5*	-3.4	0.4	-21.0	5.0	85.5*
COc1ccc(N=C2SC(C(=O)Nc3ccc4c(c3)OCO4)CC(=O)N2C)cc1 (centres undefined)	52.6*	3.2	-2.2	21.1	-1.8	39.2*
CCCCCCN1CC(=O)N2Cc3[nH]c4ccccc4c3C[C@H]2C1=O	58.4*	-0.3	3.9	11.8	-1.0	57.7*	LYPLA2 gel ABPP=35.0
CCCCCN1CC(=O)N2Cc3[nH]c4ccccc4c3C[C@H]2C1=O	55.8*	-4.8	-1.9	15.7	-0.6	56.0*	LYPLA2 gel ABPP=38.0
COCCn1nnnc1CN(CCc1ccc(OC)c(OC)c1)Cc1cc2ccc(C)cc2[nH]c1=O	-1.1	-4.2	3.3	6.7	-2.8	.
C#CCOCCOCCOCCNc1nc(N2CCN(C(=O)[C@H](CCC(=O)O)n3cc(C(N)Cc4ccc(O)cc4)nn3)CC2)nc(N2CCN(C(=O)[C@H](Cc3cc4ccccc4[nH]3)n3cc(C(N)[C@H](C)CC)nn3)CC2)n1 (some centres undefined)	1.2	-2.4	3.9	41.5	-2.4	.
